Source: PubChem (several laboratories)
Shown are actives, neighbours in structure and some others; about 3.2% of the full set was active somewhere.
TROY signal inh: inhibitors of TROY-driven NF-kB signaling, primary screen, Q293 LMP1-TROYcd cells, NF-kB luciferase, uHTS; hit rate 0.98% among 360,000; Q293 LMP1-TROYcd NF-kB luciferase reporter, 4 h; inhibition, % at 10 µM;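 active = compounds whose plate-normalised and pattern-corrected inhibition of the luciferase reporter signal at the single screening dose is 50% or more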
LGR2 inh: inhibitors of bursicon-induced LGR2 CRE-luciferase signal, primary screen, cell-based, HEK293, CRE-luciferase reporter, bursicon stimulation | Drosophila bursicon receptor LGR2 (rickets) | hit rate 0.35% among 380,000 | inhibition, % at 9.99 µM | bursicon-stimulated, 4 h;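 active = drop in luminescence signal, shown as inhibition above about 50% in the replicate tests, limit read from the data, passing the limit was not always enough; inconclusive = probably only some replicates passing the limit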;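 also: agonist challenge used bursicon conditioned medium at about half maximal strength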
PAX8 reporter: inhibitors of PAX8-driven TPO luciferase reporter, primary screen, RMG-I cells, single concentration. SteadyGlo, 24 h. inhibition, % at 12.6 µM. hit rate 1.2% among 360,000. AID 652154, 2013;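 active = mean replicate inhibition at least 60% with every replicate also reaching 60%; inconclusive = only one of the two criteria is met; inactive = mean below 60% and not all replicates reaching 60%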;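 also: luciferase light reporting Pax8 driven TPO promoter activity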
TWEAK Fn14 block: inhibitors of TWEAK-Fn14 signaling, primary screen, luciferase reporter cells, uHTS; inhibition, % at 10 µM; AID 1159606, 2016; hit rate 2% among 360,000; TWEAK-stimulated Fn14 reporter cells, luciferase luminescence, 8 h; in the data active = inhibition above about 50%
LMP1 NFkB inh: EBV LMP1-driven NF-kappaB luciferase reporter inhibitors, primary screen, cell-based, luminescence, single point; hit rate 0.69% among 350,000; LMP1-induced NF-kappaB luciferase reporter cells; inhibition, % at 12.5 µM; in the data active = inhibition above about 41%; inconclusive = no clear call, values can overlap the other calls
EWS-Fli block: EWS/Fli-driven NR0B1 reporter inhibitors, primary screen, A673 cells, NR0B1 luciferase, luminescence, MLPCN library; inhibition, % at 12.6 µM; viability-normalised; hit rate 0.67% among 350,000;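 active = mean inhibition of at least 50% after viability correction, with every replicate also passing that limit; inconclusive = mean reaches 50% but only one of two replicates passes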;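 also: firefly luciferase signal divided by Alamar Blue viability fluorescence both relative to DMSO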
DNA binder FP: DNA binders by acridine orange displacement, dose response, counter-screen for EWS/Fli inhibitor project, biochemical, fluorescence polarization, cherry-pick | salmon sperm DNA acridine orange fluorescence polarization | hit rate 2% among 640 | AC35, µM (top dose mostly 68 µM) | shares compounds with EWS-Fli block;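 active = fitted curve reaches a 35% signal fall AC35 below twice the sample's top valid tested dose, actives reach about 48 µM in these data; inactive = the rest, including activity in the rising direction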;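 also: lower polarization ratio signals compound binding to DNA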
Each line names hits and unclear results; the compound was inactive in the other large screens (follow-up assays come after a bar, where shown).

COC(=O)C[C@@H]1CC[C@@H]2[C@@H](COc3ccc(NC(=O)Nc4cccc(C#N)c4)cc3C(=O)N2C)O1	EWS-Fli block 76.3 (no result: TROY signal inh, TWEAK Fn14 block, LMP1 NFkB inh) | DNA binder FP inactive
Cc1cc(C(=O)Nc2ccc3c(c2)C(=O)N(C)[C@@H]2CC[C@@H](CC(=O)NCc4ccc(-c5ccccc5)cc4)O[C@H]2CO3)no1	EWS-Fli block 66 (no result: TROY signal inh, TWEAK Fn14 block, LMP1 NFkB inh) | DNA binder FP inactive
COc1cc(C2C(C#N)=C(N)N(c3cccnc3)C3=C2C(=O)CCC3)ccc1O (configuration not stated)	none (no result: PAX8 reporter)
COC(=O)C[C@@H]1CC[C@@H]2[C@H](COc3ccc(NC(=O)c4ccc(F)c(F)c4)cc3C(=O)N2C)O1	EWS-Fli block 72 (no result: TROY signal inh, TWEAK Fn14 block, LMP1 NFkB inh) | DNA binder FP inactive
C[C@@H]1CN([C@@H](C)CO)S(=O)(=O)c2ccc(C#C[C@@H](C)O)cc2O[C@H]1CN(C)C(=O)c1ccccc1	none (no result: TROY signal inh, PAX8 reporter, TWEAK Fn14 block, LMP1 NFkB inh)
Oc1c(Cl)cc(Cl)c2cccnc12	TROY signal inh 63, EWS-Fli block 54 | DNA binder FP inactive
C[C@@H]1CCCCO[C@@H](CN(C)CC2CC2)[C@H](C)CN([C@H](C)CO)C(=O)c2cc(NC(=O)c3ccccc3)ccc2O1	none (no result: TROY signal inh, TWEAK Fn14 block, LMP1 NFkB inh, EWS-Fli block)
CO[C@@H]1CN(C)C(=O)c2ccc(NS(=O)(=O)c3ccccc3C)cc2OC[C@@H](C)N(S(C)(=O)=O)C[C@H]1C	none (no result: TROY signal inh, PAX8 reporter, TWEAK Fn14 block, LMP1 NFkB inh)
Cc1occc1-c1n[nH]c(=S)n1C	EWS-Fli block 75.2 (no result: LGR2 inh) | DNA binder FP inactive
COC(=O)C[C@H]1CC[C@@H]2[C@H](COc3ccc(NC(=O)Nc4cccc(Cl)c4)cc3C(=O)N2C)O1	EWS-Fli block 60.2 (no result: TROY signal inh, TWEAK Fn14 block, LMP1 NFkB inh) | DNA binder FP inactive
C/C(=N\NC(=O)c1ccncc1)c1cccs1	none
Cc1nc2ncccn2c1-c1csc(Nc2ccc(O)cc2)n1	EWS-Fli block 58 | DNA binder FP inactive
C[C@@H]1CCCCO[C@H](CN(C)S(=O)(=O)c2ccc(Cl)cc2)[C@@H](C)CN([C@H](C)CO)C(=O)c2cc(NC(=O)CCCCCC(=O)Nc3ccccc3N)ccc2O1	none (no result: TROY signal inh, TWEAK Fn14 block, LMP1 NFkB inh)
c1cncc(-c2ccc([C@@H]3[C@H]4CNC[C@@H]3N4CC3CCOCC3)cc2)c1	EWS-Fli block 51 (no result: TROY signal inh, TWEAK Fn14 block, LMP1 NFkB inh) | DNA binder FP inactive
CN1CCN(C(=O)C[C@H]2CC[C@@H]3[C@H](COC[C@@H](O)CN3C(=O)C3CCCC3)O2)CC1	none (no result: TROY signal inh, TWEAK Fn14 block, LMP1 NFkB inh)
COc1ccccc1/C=C1\SC(=S)N(CCC(=O)Nc2cc(C)on2)C1=O	EWS-Fli block 52.1 | DNA binder FP inactive
CCCN1[C@@H]2c3cccc(=O)n3C[C@H]1[C@H](CO)[C@H]2C(=O)N[C@H](C)c1ccccc1	none (no result: TROY signal inh, PAX8 reporter, TWEAK Fn14 block, LMP1 NFkB inh)
CCc1c(C(=O)NN2C(=O)C3CCCCC3C2=O)csc1C (configuration not stated)	EWS-Fli block 64.9 | DNA binder FP inactive
C[C@H](CO)N1C[C@H](C)[C@H](CN(C)C(=O)Nc2ccc(F)cc2)Oc2ncc(C#Cc3ccccc3)cc2C1=O	none (no result: TROY signal inh, PAX8 reporter, TWEAK Fn14 block, LMP1 NFkB inh)
C[C@H]1O[C@@H](O[C@H]2[C@@H](O)C[C@H](O[C@H]3[C@@H](O)C[C@H](O[C@H]4CC[C@@]5(C)[C@H](CC[C@@H]6[C@@H]5C[C@@H](O)[C@]5(C)[C@@H](C7=CC(=O)OC7)CC[C@]65O)C4)O[C@@H]3C)O[C@@H]2C)C[C@H](O)[C@@H]1O	TROY signal inh 53, LGR2 inh 84, PAX8 reporter 109, TWEAK Fn14 block 69, LMP1 NFkB inh 81, EWS-Fli block 66 | DNA binder FP inactive
C[C@@H]1CN([C@H](C)CO)C(=O)c2cc(NC(=O)Nc3ccccc3)ccc2O[C@@H]1CN(C)Cc1ccc(C(=O)Nc2ccccc2N)cc1	EWS-Fli block 55 (no result: TROY signal inh, TWEAK Fn14 block, LMP1 NFkB inh) | DNA binder FP inactive
CCc1ccc(/C=C2\SC(=S)N(CCCC(=O)Nc3cc(C)on3)C2=O)cc1	TROY signal inh 80.5, TWEAK Fn14 block 69.9, EWS-Fli block 83.4 | DNA binder FP inactive
c1ccc2c(c1)Nc1cc3ccccc3cc1S2	none
O=C(/C=C/c1cc(Br)ccc1O)c1ccco1	TWEAK Fn14 block 62.3, EWS-Fli block 58.9 | DNA binder FP inactive
CN(c1ccc(NC(=O)CCc2c[nH]c3ccccc23)cc1)c1ccccn1	EWS-Fli block 59 (no result: TROY signal inh, TWEAK Fn14 block, LMP1 NFkB inh) | DNA binder FP inactive
COC(=O)C[C@@H]1CC[C@H]2[C@H](COc3ccc(NC(=O)Nc4cc(C)cc(C)c4)cc3C(=O)N2C)O1	EWS-Fli block 64.3 (no result: TROY signal inh, TWEAK Fn14 block, LMP1 NFkB inh) | DNA binder FP inactive
O=C(C[C@H]1C[C@@H]2c3cc(NC(=O)C4CCOCC4)ccc3O[C@@H]2[C@@H](CO)O1)NCc1ccccc1F	none (no result: TROY signal inh, TWEAK Fn14 block, LMP1 NFkB inh)
C[C@H](CO)N1C[C@H](C)[C@H](CN(C)C(=O)Nc2ccccc2)Oc2ccc(N(C)C)cc2C1=O	none (no result: TROY signal inh, TWEAK Fn14 block, LMP1 NFkB inh)
C[C@H]1CN([C@@H](C)CO)C(=O)c2cc(C#CC3CCCCC3)cnc2O[C@H]1CN(C)C(=O)Nc1ccccc1	none (no result: TROY signal inh, TWEAK Fn14 block, LMP1 NFkB inh)
CCc1ccc(/C=C2\SC(=S)N(CCC(=O)Nc3cc(C)on3)C2=O)cc1	TROY signal inh 52.9, TWEAK Fn14 block 69.9, EWS-Fli block 63.0 | DNA binder FP inactive
COc1cc2c(cc1OC)C(C)N(C(=O)c1cc(Cl)nc(Cl)c1)CC2 (configuration not stated)	EWS-Fli block 56.1 | DNA binder FP inactive
COC(=O)C[C@H]1CC[C@H]2[C@H](COc3ccc(NC(=O)Nc4cccc(Cl)c4)cc3C(=O)N2C)O1	EWS-Fli block 79.6 (no result: TROY signal inh, TWEAK Fn14 block, LMP1 NFkB inh) | DNA binder FP inactive
C[C@@H]1CN([C@H](C)CO)C(=O)CCCn2cc(nn2)CO[C@@H]1CN(C)Cc1cccc(C(F)(F)F)c1	none (no result: TROY signal inh, TWEAK Fn14 block, LMP1 NFkB inh)
CCN1C/C(=C/c2ccc(OC)c(O)c2)C(=O)/C(=C/c2ccc(OC)c(O)c2)C1	EWS-Fli block 53 | DNA binder FP inactive
COc1ccc(CCNC(=O)c2ccc(OCC(=O)N3CCOCC3)c(OC)c2)cc1	none
COC(=O)c1ccccc1NC(=S)N(Cc1ccc2c(c1)OCO2)Cc1cc2ccc(C)cc2[nH]c1=O	none (no result: EWS-Fli block)
C[C@@H]1CCCCO[C@@H](CN(C)S(=O)(=O)c2cn(C)cn2)[C@@H](C)CN([C@H](C)CO)C(=O)c2cc(NS(=O)(=O)c3cn(C)cn3)ccc2O1	none (no result: TROY signal inh, TWEAK Fn14 block, LMP1 NFkB inh)
COc1ccc2cc(C(N)=O)/c(=N\NC(=O)c3ccccc3)oc2c1	TROY signal inh 58, LGR2 inh inconclusive, TWEAK Fn14 block 89, LMP1 NFkB inh 46, EWS-Fli block 71 | DNA binder FP inactive
